# In the library only some 2.8% were active in any assay of this set; here they are far more common.
# PAFAH1B3 inh – inhibitors of human PAFAH1B3. AID 492972. inhibition, % at 3.39 µM. 0.28% of 340,000 active. Q15102. recombinant PAFAH1B3, FP-rhodamine probe, fluorescence polarization;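 active means inhibition above the screen-wide average of all tested compounds plus 3 SD, cut at about 25% in these data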;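 further: 0% = enzyme with DMSO only and 100% = wells lacking PAFAH1B3 protein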
# Target sequence (Q15102 whole entry, looked up): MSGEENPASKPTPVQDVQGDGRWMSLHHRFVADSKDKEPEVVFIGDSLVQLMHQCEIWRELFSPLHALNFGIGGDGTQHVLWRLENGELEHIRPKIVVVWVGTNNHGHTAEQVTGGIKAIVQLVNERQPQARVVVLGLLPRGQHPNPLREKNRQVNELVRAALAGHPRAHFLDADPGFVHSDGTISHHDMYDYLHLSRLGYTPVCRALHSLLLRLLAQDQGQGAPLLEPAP
# PAFAH2 inh – inhibitors of human PAFAH2. Q99487. recombinant PAFAH2, FP-rhodamine activity probe, fluorescence polarization. inhibition, % at 3.39 µM. 0.99% of 340,000 active. AID 492956;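 active means inhibition above the mean over all tested compounds plus 3 SD, cut at about 30% in these data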;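 further: inhibitors block probe labeling of enzyme so polarization drops; 0% = enzyme with DMSO and 100% = wells lacking PAFAH2 protein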
# pPAFAH inh – pPAFAH (human) enzyme inhibition; Q13093; AID 463082; inhibition, % at 3.39 µM; 1.5% of 330,000 active; recombinant pPAFAH, FP-rhodamine probe fluorescence polarization;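 active means inhibition above the mean inhibition across the screen plus 3 SD, cut at about 25% in these data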;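 further: inhibitors block binding of the rhodamine activity-based probe so polarization drops; 0% = enzyme with DMSO and 100% = wells lacking pPAFAH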
# HTRA1 inh – blocks human HTRA1 serine peptidase. 0.5% of 340,000 active. inhibition, % at 5.96 µM. recombinant HTRA1, FP-rhodamine activity-based probe, fluorescence polarization; in the data active means inhibition above about 36%;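 further: 0% = enzyme with DMSO and 100% = wells lacking enzyme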
# Target sequence (Q92743 whole entry, looked up): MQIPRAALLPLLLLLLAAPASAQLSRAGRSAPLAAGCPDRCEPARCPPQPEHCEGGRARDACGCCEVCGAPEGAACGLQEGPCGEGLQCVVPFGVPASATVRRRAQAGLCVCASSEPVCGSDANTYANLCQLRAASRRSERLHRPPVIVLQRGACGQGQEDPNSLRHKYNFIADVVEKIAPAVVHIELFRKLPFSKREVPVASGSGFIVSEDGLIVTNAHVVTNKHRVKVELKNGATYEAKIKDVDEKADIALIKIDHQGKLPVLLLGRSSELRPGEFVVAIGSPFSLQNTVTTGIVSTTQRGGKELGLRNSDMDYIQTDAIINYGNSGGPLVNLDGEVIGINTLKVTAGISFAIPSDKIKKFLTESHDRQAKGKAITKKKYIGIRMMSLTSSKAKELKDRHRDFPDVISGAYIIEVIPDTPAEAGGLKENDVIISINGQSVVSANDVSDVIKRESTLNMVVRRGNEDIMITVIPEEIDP
# DAGLB inhibitor – diacylglycerol lipase beta (human) inhibition. Q8NCG7. HEK293T DAGLB membrane lysate, EnzChek fluorogenic substrate. inhibition, % at 5.17 µM. 0.059% of 340,000 active. AID 504411; in the data active means inhibition above about 34%;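 further: 0% = enzyme with vehicle and 100% = wells lacking enzyme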
# PAFAH1B2 inh – blocks human PAF acetylhydrolase 1b catalytic subunit 2. recombinant PAFAH1B2, FP-rhodamine activity probe, fluorescence polarization. inhibition, % at 3.39 µM. 1.2% of 340,000 active;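 active means inhibition above the mean of all tested compounds plus 3 SD, cut at about 24% in these data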;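 further: 0% = enzyme with DMSO and 100% = wells lacking PAFAH1B2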
# pPAFAH FP conf – confirmation of human plasma PAF acetylhydrolase (pPAFAH) inhibitors. shares compounds with pPAFAH inh. recombinant pPAFAH, FP-Rh probe fluorescence polarization. inhibition, % at 3.39 µM. 72% of 2,300 active;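 active means mean inhibition of the triplicate above the hit cutoff set for the earlier primary screen, cut at about 25% in these data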;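 further: 0% = enzyme with DMSO and 100% = wells lacking pPAFAH enzyme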
# PAFAH2 FP conf – PAFAH2 (human) inhibition, confirmed; shares compounds with PAFAH2 inh; recombinant PAFAH2, FP-rhodamine activity probe, fluorescence polarization; inhibition, % at 3.39 µM; 65% of 2,300 active; AID 493030;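 active means mean inhibition over three repeats above a set limit taken from the earlier primary screen, cut at about 30% in these data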;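 further: inhibitor blocks binding of rhodamine activity probe so polarization falls; 0% = enzyme with DMSO and 100% = wells lacking PAFAH2 protein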
# HTRA1 conf – HTRA1 (human) inhibition, confirmation; shares compounds with HTRA1 inh; recombinant HTRA1, FP-rhodamine activity-based probe, fluorescence polarization; inhibition, % at 5.96 µM; 66% of 1,600 active;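 active means mean inhibition over three repeats above a set limit taken from the earlier primary screen, cut at about 37% in these data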;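 further: 0% = HTRA1 with DMSO and 100% = wells lacking HTRA1; inhibitors block probe binding so polarization drops and inhibition rises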
# Numbers without * were called inactive; . = no result given; ! = a repeat was not active.
SMILES,PAFAH1B3 inh,PAFAH2 inh,pPAFAH inh,HTRA1 inh,DAGLB inhibitor,PAFAH1B2 inh,pPAFAH FP conf,PAFAH2 FP conf,others
C[n+]1c(-c2ccccc2)c2cc(N)ccc2c2ccc(N)cc21,120.5*,91.8*,68.1*,96.6*,3.7,87.0*,51.9*,.,HTRA1 conf=123.2*
Cn1cccc1/C=C1\C(=O)NC(=O)N(Cc2ccccc2)C1=O,9.5,17.4,10.8,15.8,15.1,9.3,.,.,
CN1C(=O)C(=Cc2ccc(-c3cccc(Cl)c3)o2)C(=O)N(C)C1=O,.,.,11.9,.,.,.,.,.,
CC1=CC(=O)NP(=O)(Oc2ccc3ccccc3c2)N1 (configuration not stated),6.5,44.9*,3.9,1.7,-0.7,5.5,.,23.7,
Cn1c(O)c(C(=N)COc2ccccc2)c(=O)n(C)c1=O,4.7,-4.0,1.8,1.4,-1.3,1.5,.,.,
CCN(CC)C(=O)c1ccc2c(c1)C1C(Cl)C(Sc3ccccc3[N+](=O)[O-])CC1C(C(=O)O)N2 (configuration not stated),25.9*,53.2*,68.2*,78.1*,22.0,32.5*,35.6*,.,HTRA1 conf=76.7*
CCOc1cccc(=NC2CCCCC2)c2c(C)n(C)c(C)c12,.,.,3.8,.,.,.,.,.,
Cn1cccc1/C=C1/C(=O)NC(=O)N(Cc2ccccc2)C1=O,5.5,12.7,1.8,24.9,10.3,6.2,.,.,
COC(=O)C1=C(c2cc3ccccc3s2)C[C@@H]2CC[C@H]1N2C(=O)NCc1ccc(C(F)(F)F)cc1,-7.2,-6.6,1.3,-71.0,-9.6,-2.3,.,.,
O=C1NC(=O)N(Cc2ccc(F)cc2)C(=O)/C1=C\C=C\c1ccco1,8.3,25.8,36.0*,0.6,13.1,29.6*,9.0,.,
CC(C)c1ccc(N2C(=O)NC(=O)/C(=C/C=C/c3ccco3)C2=O)cc1,-0.8,6.5,42.7*,8.3,14.2,1.0,6.8,.,
O=P(Oc1ccccc1)(Oc1ccccc1)C(O)c1ccccc1 (configuration not stated),4.5,30.1*,2.5,-3.3,20.2,2.4,.,16.4,
Cc1cccc(N2C(=O)NC(=O)/C(=C/c3cc4c(cc3[N+](=O)[O-])OCO4)C2=O)c1,2.2,17.2,42.1*,40.8*,0.0,0.8,-1.0,.,HTRA1 conf=3.2
Cc1cc(C(=O)CS(=O)(=O)c2ccccc2)cc(C)c1OC(=O)N(C)C,5.7,9.1,37.7*,5.2,-0.5,5.7,3.7,.,
CC(C)CC1(CCc2ccccc2)C(=O)NC(=O)NC1=O,6.6,15.7,.,5.5,-0.4,10.7,.,.,
C=CCn1c(O)c(C=Nc2ccc(N(CC)CC)cc2)c(=O)[nH]c1=O,8.0,3.5,43.5*,36.2*,1.8,1.7,-0.8,.,HTRA1 conf=3.5
CCOc1ccc(N2C(=O)/C(=C/c3ccco3)C(=O)NC2=S)cc1,25.2,93.8*,16.0,53.9*,12.6,21.6,.,63.4*,
FC(F)(F)c1ccc2c(c1)N(CCCN1CCN(CCCl)CC1)c1ccccc1S2,11.3,-4.6,37.7*,27.5,0.9,-1.2,31.0*,.,
C[C@]12CCC3C(CC[C@H]4C[C@@H](O)CC[C@]34C)C1C/C(=N/O)[C@@H]2O (some centres not stated),-3.9,-9.1,0.1,4.2,-0.3,4.7,.,.,
Cc1ccc(N2C(=O)NC(=O)/C(=C\c3cccn3C(C)(C)C)C2=O)cc1,14.9,43.0*,1.1,5.2,0.6,1.3,.,28.6,
CCC(C)n1c(O)c(C=NCCN2CCOCC2)c(=O)[nH]c1=S (configuration not stated),7.1,25.2,7.0,1.2,-0.6,2.6,.,.,
CCC(C)n1c(O)c(C=NCCc2ccccc2)c(=O)[nH]c1=S (configuration not stated),1.6,47.0*,11.3,3.6,4.1,2.5,.,44.7*,
CN(C)[C@@H]1C(=O)C(C(N)=O)=C(O)[C@@]2(O)C(=O)C3=C(O)c4c(O)cccc4[C@@](C)(O)C3[C@H](O)C12 (some centres not stated),25.6*!,46.8*!,63.7*,42.9*,2.4,30.6*!,-3.4,.,HTRA1 conf=11.0
O=C(N/N=C/c1c(O)n(C2CCCCC2)c(=S)[nH]c1=O)c1ccccc1,19.1,5.8,11.7,10.5,11.0,4.7,.,.,
O=C(N/N=C1/CN2CCC1CC2)c1cc2ccccc2cc1O,16.9,10.2,39.6*,54.9*,8.4,7.6,8.6,.,HTRA1 conf=11.9
SMILES,PAFAH1B3 inh,PAFAH2 inh,pPAFAH inh,HTRA1 inh,DAGLB inhibitor,PAFAH1B2 inh,pPAFAH FP conf,PAFAH2 FP conf,others
C=C(C)[C@@]12OC3(c4ccccc4)O[C@@H]1C1[C@@H]4O[C@]4(CO)[C@@H](O)[C@]4(O)C(=O)C(C)=C[C@H]4[C@@]1(O3)[C@H](C)[C@H]2OC(=O)/C=C/C=C/c1ccccc1 (some centres not stated),-14.1,-19.6,-4.6,-83.3,-5.1,0.7,.,.,
CCC(C)n1c(O)c(/C=N/NC(=O)c2ccncc2)c(=O)[nH]c1=S (configuration not stated),5.3,57.9*,5.8,-1.4,5.8,1.1,.,61.8*,
CCCC1(CCC)C(=O)NC(=Nc2ccc(C)cc2)NC1=O,.,.,0.3,.,.,.,.,.,
O=C(N/N=C/C1C(=O)NC(=S)N(c2ccccc2)C1=O)c1cc(Br)c(O)c(Br)c1 (configuration not stated),7.5,36.7*,23.9,35.8,9.3,19.8,.,26.8,
Cc1ccc2c(c1Cl)NC(C(=O)O)C1CC(Sc3ccccc3[N+](=O)[O-])C(Cl)C21 (configuration not stated),15.2,42.9*,49.0*,42.8*,13.8,8.2,42.2*,.,HTRA1 conf=41.3*
Cc1ccc2cc(CNCCc3ccccc3C)c(=O)[nH]c2c1,2.5,-1.8,3.0,-11.7,5.3,4.7,.,.,
C(CCc1nn[nH]n1)CCc1nn[nH]n1,3.4,-0.1,2.2,2.4,-1.6,-3.6,.,.,
O=C1NC(=O)N(Cc2ccccc2)C(=O)/C1=C\c1ccco1,8.5,11.1,19.7,3.1,6.2,7.1,.,.,
CCC(C)n1c(O)c(/C=N/Nc2ccccc2)c(=O)[nH]c1=S (configuration not stated),4.2,40.1*,9.2,14.0,11.2,6.7,.,8.2,
O=C(Cc1ccccc1)Oc1ccc([N+](=O)[O-])cc1,3.0,-5.5,5.2,-19.4,0.7,-0.4,.,.,
Cc1cc(/C=C2/C(=O)NC(=O)N(Cc3ccco3)C2=O)c(C)n1-c1ccccc1O,8.2,31.5*,10.6,-10.7,3.9,5.5,.,25.5,
CCC(C)n1c(O)c(C=NCC2CCCO2)c(=O)[nH]c1=S (configuration not stated),-7.4,50.9*,8.6,11.0,-1.2,2.2,.,38.2*,

# Screening data deposited in PubChem by The Scripps Research Institute Molecular Screening Center.
